Hits are enriched below; roughly 1.2% of the tested compounds scored in any of these assays.
TcdB GH inh = blocks C. difficile toxin B glycohydrolase activity; P18177; inhibition, % at 9.99 µM; AID 652162; TcdB glycohydrolase enzymatic assay, plate reader; actives 0.24% (n = 350,000); in the data active = inhibition above about 10%
Mtb BioA inh = blocks M. tuberculosis BioA enzyme activity; purified M. tuberculosis BioA enzyme, plate reader; inhibition, % at 9.99 µM; actives 0.096% (n = 360,000); AID 602481; in the data active = inhibition above about 40%
Yp Topo-I inh = blocks Yersinia pestis topoisomerase I activity; Y. pestis Topo-I cleavage product accumulation, plate reader; activity, % at 10 µM; actives 0.064% (n = 360,000); AID 504884; in the data active = activity above about 50%, passing the limit was not always enough
PfHsp40 rescue = compounds rescuing yeast from Plasmodium falciparum HSP40 toxicity. AID 504582. growth rescue, % at 12.5 µM. actives 0.68% (n = 340,000). S. cerevisiae expressing PfHsp40, growth rescue, ATP luminescence; in the data active = growth rescue above about 28%, passing the limit was not always enough;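 also: yeast W303a lacking pdr1 and pdr3 grown in galactose medium; growth measured after three days at 30 °C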
PrP 5UTR inh = suppresses PrP 5' UTR mRNA reporter expression | cell-based PrP 5' UTR mRNA reporter, plate reader | inhibition, % (test concentration not listed) | actives 0.35% (n = 340,000); in the data active = inhibition above about 52%
FadD28 FP inh = inhibitors of Mycobacterium tuberculosis FadD28 bisubstrate binding; FadD28 bisubstrate probe binding, fluorescence polarization; inhibition, % at 12.5 µM; actives 0.22% (n = 360,000); AID 588549; in the data active = inhibition above about 8.5%, passing the limit was not always enough
Numbers stand for hits.

Results for O=C(NC(C1CC1)C1CC1)C1CCC(=O)N(CCCN2CCCC2=O)C1 (stereo not given) ?
TcdB GH inh: inactive; Mtb BioA inh: inactive; Yp Topo-I inh: inactive; PfHsp40 rescue: 36; PrP 5UTR inh: inactive; FadD28 FP inh: inactive

How did Cc1cc(N2C(=O)C(O)=C(C(=O)c3cc4ccccc4o3)C2c2cccc(Br)c2)no1 (stereo not given) do in these assays?
TcdB GH inh: inactive; Mtb BioA inh: inactive; Yp Topo-I inh: 78; PfHsp40 rescue: inactive; PrP 5UTR inh: inactive; FadD28 FP inh: inactive

How did COc1ccc(C(=O)CC(=O)C(=O)Nc2cccc(F)c2)cc1 do in these assays?
TcdB GH inh: inactive; Mtb BioA inh: inactive; Yp Topo-I inh: inactive; PfHsp40 rescue: 39; PrP 5UTR inh: inactive; FadD28 FP inh: inactive

What do the screens show for `CN(C)c1ccc(/C=C/c2cccc[n+]2[O-])cc1`?
TcdB GH inh: 13.2; Mtb BioA inh: inactive; Yp Topo-I inh: inactive; PfHsp40 rescue: inactive; PrP 5UTR inh: inactive; FadD28 FP inh: inactive

What do the screens show for `Cc1ccc(/C=N/Nc2cccc(C(=O)O)c2)s1`?
Mtb BioA inh: inactive; Yp Topo-I inh: inactive; PfHsp40 rescue: inactive; PrP 5UTR inh: inactive; FadD28 FP inh: inactive

What do the screens show for `COc1ccccc1NCC(=O)c1ccc(C)c(C)c1`?
TcdB GH inh: inactive; Mtb BioA inh: inactive; Yp Topo-I inh: inactive; PfHsp40 rescue: inactive; PrP 5UTR inh: inactive; FadD28 FP inh: inactive

What do the screens show for `COc1ccc(C(=O)CNc2cccc(F)c2)cc1`?
TcdB GH inh: inactive; Yp Topo-I inh: inactive; PfHsp40 rescue: inactive; PrP 5UTR inh: inactive; FadD28 FP inh: inactive

Results for CC(C)(C)c1nnc(NS(=O)(=O)c2cc(Cl)ccc2Cl)s1 ?
TcdB GH inh: inactive; Mtb BioA inh: inactive; Yp Topo-I inh: inactive; PfHsp40 rescue: inactive; PrP 5UTR inh: inactive; FadD28 FP inh: inactive

What do the screens show for `CC(=O)Nc1ccc2c(c1)C(=O)N(C)[C@H]1CC[C@@H](CC(=O)NCc3ccccc3)O[C@@H]1CO2`?
TcdB GH inh: inactive; Mtb BioA inh: inactive

What do the screens show for `COc1ccc(S(=O)(=O)N(C)C[C@@H]2OCCCC[C@H](C)Oc3ccc(NC(=O)NC4CCCCC4)cc3C(=O)N([C@@H](C)CO)C[C@H]2C)cc1`?
TcdB GH inh: inactive; Mtb BioA inh: inactive

Results for C[C@H]1CN([C@@H](C)CO)C(=O)c2cccc(NS(C)(=O)=O)c2O[C@H]1CN(C)S(=O)(=O)c1cccs1 ?
TcdB GH inh: inactive; Mtb BioA inh: inactive

What do the screens show for `COc1ccc(N2C(=O)C(Cl)=C(Nc3ccccc3O)C2=O)cc1`?
Mtb BioA inh: inactive; Yp Topo-I inh: inactive; PfHsp40 rescue: 82; PrP 5UTR inh: inactive; FadD28 FP inh: inactive

How did CO[C@H]1CN(C)C(=O)c2ccc(NC(C)=O)cc2OC[C@H](C)N(Cc2ccccc2F)C[C@@H]1C do in these assays?
TcdB GH inh: inactive

What do the screens show for `CC(=O)Nc1cccc(Oc2ncnc3scc(-c4ccccc4)c23)c1`?
Mtb BioA inh: inactive; Yp Topo-I inh: inactive; PfHsp40 rescue: inactive; PrP 5UTR inh: inactive; FadD28 FP inh: inactive

How did O=C1NC(=S)N(C2CC2)C(=O)/C1=C/c1ccc2c(c1)CCN2CCCCl do in these assays?
Mtb BioA inh: inactive; Yp Topo-I inh: inactive; PfHsp40 rescue: 63; PrP 5UTR inh: inactive; FadD28 FP inh: inactive

Results for C/C(CC(=O)Nc1ccccn1)=N\NC(=O)c1ccc2ccccc2c1 ?
Yp Topo-I inh: inactive; PfHsp40 rescue: inactive; PrP 5UTR inh: inactive; FadD28 FP inh: inactive

Results for COc1ccc(NC(=O)/C(Cl)=C(/Cl)S(=O)(=O)Cc2ccc(C)cc2)cn1 ?
Mtb BioA inh: inactive; Yp Topo-I inh: inactive; PfHsp40 rescue: 343; PrP 5UTR inh: inactive; FadD28 FP inh: inactive

How did C[C@H]1CN([C@@H](C)CO)C(=O)c2cc(NC(=O)C3CCCCC3)ccc2O[C@H]1CN(C)Cc1ccncc1 do in these assays?
TcdB GH inh: inactive; Mtb BioA inh: inactive

How did CCOc1ccc2c(c1)C(=O)c1cc(OCC(=O)O)ccc1-2 do in these assays?
TcdB GH inh: inactive; Mtb BioA inh: inactive; Yp Topo-I inh: inactive; PfHsp40 rescue: inactive; PrP 5UTR inh: inactive; FadD28 FP inh: inactive

What do the screens show for `CN(C)C(=O)C[C@@H]1C[C@H]2c3cc(NC(=O)Nc4ccccc4F)ccc3O[C@H]2[C@H](CO)O1`?
TcdB GH inh: inactive; Mtb BioA inh: inactive

Results for CCCNC(=O)C[C@H]1C[C@H]2c3cc(NC(=O)CC4CC4)ccc3O[C@H]2[C@H](CO)O1 ?
TcdB GH inh: inactive; Mtb BioA inh: inactive

How did COC(=O)COC(=O)c1ccccc1NC(=O)c1ccccc1 do in these assays?
TcdB GH inh: inactive; Yp Topo-I inh: inactive; PfHsp40 rescue: 245.4; PrP 5UTR inh: inactive; FadD28 FP inh: inactive

Results for Cc1noc(C)c1NC(=O)N(C)C[C@@H]1Oc2c(NC(=O)c3ccc(-c4nccs4)cc3)cccc2C(=O)N([C@@H](C)CO)C[C@@H]1C ?
TcdB GH inh: inactive; Mtb BioA inh: inactive

What do the screens show for `O=C(O)COc1ccccc1C(Nc1ccccn1)c1cc(Cl)c2cccnc2c1O` (stereo not given)?
Yp Topo-I inh: inactive; PfHsp40 rescue: 58; PrP 5UTR inh: inactive; FadD28 FP inh: inactive

Results for COc1ccc(Cl)cc1NC(=O)C/C(C)=N/NC(=O)c1ccccc1Cl ?
TcdB GH inh: inactive; Mtb BioA inh: inactive; Yp Topo-I inh: inactive; PfHsp40 rescue: inactive; PrP 5UTR inh: inactive; FadD28 FP inh: inactive

How did CCOc1ccccc1NC(=O)CC1Nc2cc(C)c(C)cc2NC1=O (stereo not given) do in these assays?
Mtb BioA inh: inactive; Yp Topo-I inh: inactive; PfHsp40 rescue: 49; PrP 5UTR inh: inactive; FadD28 FP inh: inactive

What do the screens show for `C=CC[C@@H](CC(=O)NCCO)C(=O)N[C@H](COC(=O)[C@@H](CC=C)Cc1ccc(F)cc1)Cc1c[nH]c2ccccc12`?
TcdB GH inh: inactive; Mtb BioA inh: inactive; Yp Topo-I inh: inactive; PfHsp40 rescue: inactive; PrP 5UTR inh: inactive; FadD28 FP inh: inactive

How did CCCNC(=O)N1C[C@H]2[C@@H](c3ccccc31)[C@@H](CO)N2Cc1ccc2c(c1)OCO2 do in these assays?
TcdB GH inh: inactive; Mtb BioA inh: inactive

Results for COc1ccc(-c2csc(NC(=O)c3ccccc3Br)c2C(=O)O)cc1 ?
TcdB GH inh: inactive; Mtb BioA inh: inactive; Yp Topo-I inh: inactive; PfHsp40 rescue: 58; PrP 5UTR inh: inactive; FadD28 FP inh: inactive

Results for CCN(CC)c1ccc(C(NC(=O)C(C)C)c2ccc3cccnc3c2O)cc1 (stereo not given) ?
TcdB GH inh: inactive; Mtb BioA inh: inactive; Yp Topo-I inh: inactive; FadD28 FP inh: inactive

Compound activity as filed in PubChem BioAssay.
